# In PubChem BioAssay (NCATS):
# Records with an inconclusive call do not appear. A call without a number means that no potency is given here. Values without a mark were called inactive. Active and inactive are the calls of the source. The call rests on the fitted dose curve; in most records, active means well fitted curve in the direction sought with a large enough effect; inconclusive means small, poorly fitted or top-dose-only effect, or another doubt; inactive means no such curve, though single readings can be large; an effect the other way counts as inactive or inconclusive.
# Key:
# [1] = biological target: Rap guanine nucleotide exchange factor 3 (Homo sapiens) (UniProt O95398); experiment: Confirmatory qHTS for agonist of cAMP-regulated guanine nucleotide exchange factor 3 (EPAC1) (AID 1645881);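 further: EPAC1 catalysed release of BODIPY-GDP from Rap1B seen as fluorescence loss; nearly all actives have a fitted effect of over 75% in size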
# Chain of Rap guanine nucleotide exchange factor 3 (Homo sapiens) (O95398 whole entry, looked up): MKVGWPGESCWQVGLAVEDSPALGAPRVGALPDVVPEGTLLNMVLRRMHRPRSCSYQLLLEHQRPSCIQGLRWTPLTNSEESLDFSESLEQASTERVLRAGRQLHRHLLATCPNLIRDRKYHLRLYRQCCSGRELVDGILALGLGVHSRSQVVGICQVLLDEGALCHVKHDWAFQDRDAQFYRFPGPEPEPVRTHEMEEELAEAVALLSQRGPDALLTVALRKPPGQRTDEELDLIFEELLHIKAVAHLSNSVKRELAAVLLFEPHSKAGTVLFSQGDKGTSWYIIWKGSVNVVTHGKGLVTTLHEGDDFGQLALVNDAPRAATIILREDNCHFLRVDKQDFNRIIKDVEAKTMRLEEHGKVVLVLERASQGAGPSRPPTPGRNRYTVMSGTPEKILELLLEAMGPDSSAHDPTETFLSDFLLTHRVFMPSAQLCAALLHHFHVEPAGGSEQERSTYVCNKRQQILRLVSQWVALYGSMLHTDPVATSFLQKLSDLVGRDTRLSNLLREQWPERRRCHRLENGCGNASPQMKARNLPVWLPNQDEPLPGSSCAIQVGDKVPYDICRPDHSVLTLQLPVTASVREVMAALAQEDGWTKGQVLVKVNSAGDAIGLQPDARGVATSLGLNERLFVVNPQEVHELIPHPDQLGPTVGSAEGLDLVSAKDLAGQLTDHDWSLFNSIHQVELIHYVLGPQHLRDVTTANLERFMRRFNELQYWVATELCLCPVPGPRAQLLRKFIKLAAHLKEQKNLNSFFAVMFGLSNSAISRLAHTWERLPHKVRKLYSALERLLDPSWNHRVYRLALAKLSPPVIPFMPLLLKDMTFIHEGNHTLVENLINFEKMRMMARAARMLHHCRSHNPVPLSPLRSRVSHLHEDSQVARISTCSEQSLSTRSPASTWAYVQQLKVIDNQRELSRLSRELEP
# [2] = biological target: Rap guanine nucleotide exchange factor 3 (Homo sapiens) (UniProt O95398); experiment: Counterscreen qHTS for antagonist of cAMP-regulated guanine nucleotide exchange factor 3 (EPAC1) (AID 1645888);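 further: fluorescence loss as bound BODIPY-GDP is released from Rap1B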
# Method in brief: (§1)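 Rap1B-BODIPY-GDP 250 nM + GDP 50 uM; cpds 7-pt, final 9.74 nM–152 uM (activator mode) or from 7.32 nM upwards (inhibitor mode); RT; FI 480/540 nm at 5 and 30 min, then ± cAMP, reread.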
# [3] = biological target: Rap guanine nucleotide exchange factor 3 (Homo sapiens) (UniProt O95398); experiment: Counterscreen qHTS for agonist of cAMP-regulated guanine nucleotide exchange factor 3 (EPAC1) (AID 1645889); further: nearly all actives have a fitted effect of over 40% in size
# Method in brief: as §1
# [4] = biological target: Rap guanine nucleotide exchange factor 4 (Homo sapiens) (UniProt Q8WZA2); experiment: Confirmatory qHTS for agonist of cAMP-regulated guanine nucleotide exchange factor 4 (EPAC2) (AID 1645884);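 further: nucleotide exchange releases bodipy-GDP from Rap1 and this lowers its fluorescence; nearly all actives have a fitted effect of over 65% in size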
# Chain of Rap guanine nucleotide exchange factor 4 (Homo sapiens) (Q8WZA2 whole entry, looked up): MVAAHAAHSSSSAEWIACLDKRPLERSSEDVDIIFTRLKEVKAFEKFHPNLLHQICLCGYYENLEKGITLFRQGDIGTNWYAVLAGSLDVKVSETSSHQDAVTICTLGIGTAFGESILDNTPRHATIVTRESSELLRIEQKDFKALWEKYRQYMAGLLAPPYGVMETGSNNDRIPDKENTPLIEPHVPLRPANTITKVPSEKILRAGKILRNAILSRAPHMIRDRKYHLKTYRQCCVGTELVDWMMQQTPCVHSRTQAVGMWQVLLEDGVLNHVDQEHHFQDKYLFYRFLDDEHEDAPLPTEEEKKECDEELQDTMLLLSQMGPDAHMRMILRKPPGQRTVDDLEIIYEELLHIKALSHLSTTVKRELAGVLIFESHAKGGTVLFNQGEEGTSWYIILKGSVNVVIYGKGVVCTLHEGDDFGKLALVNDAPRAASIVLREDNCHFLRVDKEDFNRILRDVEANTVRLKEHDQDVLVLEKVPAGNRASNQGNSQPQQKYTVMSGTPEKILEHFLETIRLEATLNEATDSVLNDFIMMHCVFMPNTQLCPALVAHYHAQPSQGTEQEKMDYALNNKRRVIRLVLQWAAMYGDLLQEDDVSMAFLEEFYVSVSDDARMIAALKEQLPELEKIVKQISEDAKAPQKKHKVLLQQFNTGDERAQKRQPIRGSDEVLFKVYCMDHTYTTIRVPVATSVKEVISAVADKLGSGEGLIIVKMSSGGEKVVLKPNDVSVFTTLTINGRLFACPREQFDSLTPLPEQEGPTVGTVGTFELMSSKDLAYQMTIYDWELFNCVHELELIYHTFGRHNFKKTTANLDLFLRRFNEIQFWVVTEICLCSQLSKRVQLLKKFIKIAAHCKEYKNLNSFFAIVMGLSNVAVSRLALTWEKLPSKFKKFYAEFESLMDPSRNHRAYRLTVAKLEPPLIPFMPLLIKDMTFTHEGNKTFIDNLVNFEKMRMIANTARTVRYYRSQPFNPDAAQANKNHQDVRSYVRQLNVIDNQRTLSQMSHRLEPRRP
# [5] = biological target: Rap guanine nucleotide exchange factor 4 (Homo sapiens) (UniProt Q8WZA2); experiment: Confirmatory qHTS for antagonist of cAMP-regulated guanine nucleotide exchange factor 4 (EPAC2) (AID 1645885); further: nearly all actives have a fitted effect of over 25% in size
smiles,measurement,setting,value
Cc1ccc(N(Cc2ccc([N+](=O)[O-])cc2)C(=O)c2ccco2)cc1C,Potency,[1],inactive
same,Potency,[2],inactive
same,Potency,[3],inactive
CN(Nc1cccc(Cl)c1)c1cccc(Cl)c1,Potency,[1],inactive
same,Potency,[2],inactive
C/C(=N\N(Cc1ccccc1)c1ccccc1)c1cccnc1,Potency,[1],inactive
same,Potency,[2],inactive
O=C1Nc2ccccc2/C1=N\N=C\c1ccc(O)c(O)c1,Potency,[1],inactive
same,Potency,[2],inactive
O=C1N(c2ccc(Cl)cc2)C(c2ccccc2)N2CCCN12 (stereo not drawn),Potency,[1],inactive
same,Potency,[2],inactive
Cc1ccc(S(=O)(=O)CC(=O)c2cc3cccc(C)c3oc2=O)cc1,Potency,[1],inactive
same,Potency,[2],inactive
same,Potency,[3],inactive
Cc1ccc2c(c1)OC(=O)CC2c1ccccc1 (stereo not drawn),Potency,[1],inactive
same,Potency,[2],inactive
COc1ccc(CN(C(=O)c2ccco2)c2ccc(C)c(C)c2)cc1,Potency,[1],inactive
same,"activity change, negative = inhibition",[2],-23% [at 30.8 µM]
same,activation,[3],12.3% [at 30.8 µM]
COC(=O)C1=CN(c2c(C)cc(C)cc2C)C(N)=C(C#N)C1c1ccccc1 (stereo not drawn),Potency,[1],inactive
same,Potency,[2],inactive
Cc1ccccc1C1CC(=O)c2ccccc2C1C (stereo not drawn),Potency,[1],inactive
same,Potency,[2],inactive
same,Potency,[3],inactive
CC(=O)Nc1ccc(S(=O)(=O)N2CCN(c3cc(C)ccc3C)CC2)cc1,Potency,[1],inactive
same,Potency,[2],inactive
CCC(C(=O)c1ccc2ncccc2c1)c1ccccc1 (stereo not drawn),Potency,[1],inactive
same,Potency,[2],inactive
same,Potency,[3],inactive
COc1ccccc1C1CC(=O)Oc2cc(C)c(Br)c(C)c21 (stereo not drawn),Potency,[1],inactive
same,Potency,[2],inactive
COc1ccc(CN2C(=O)c3cccnc3C2O)cc1 (stereo not drawn),Potency,[1],inactive
same,Potency,[2],inactive
same,Potency,[3],inactive
CCC(=O)N1N=C(c2cccs2)CC1c1ccc(C)cc1 (stereo not drawn),Potency,[1],inactive
same,Potency,[2],inactive
same,Potency,[3],inactive
COC(=O)c1ccc2nc(-c3ccc(C)cc3)c(Cc3ccsc3)n2c1,Potency,[1],inactive
same,"activity change, negative = inhibition",[2],1.91% [at 30.8 µM]
same,activation,[3],9.45% [at 30.8 µM]
CCC(CC)C(=O)Nc1nc(-c2ccc3c(c2)CCN3C(=O)C2CC2)c(C)s1,Potency,[1],inactive
same,"activity change, negative = inhibition",[2],-24% [at 30.8 µM]
same,activation,[3],26.5% [at 30.8 µM]
COc1ccc(C(=O)c2oc3ccc(OC)cc3c2N)cc1,Potency,[1],inactive
same,Potency,[2],inactive
same,Potency,[3],inactive
CCc1nnc(NS(=O)(=O)c2ccc(NC(=O)C(c3ccccc3)c3ccccc3)cc2)s1,Potency,[1],inactive
same,Potency,[2],inactive
O=C(/C=C/c1ccco1)Oc1cc(Br)cc(/C=N/NC(=O)c2ccccc2O)c1,Potency,[1],inactive
same,Potency,[2],inactive
O=C(CSc1ncnc2[nH]ncc12)Nc1cccc(Oc2ccccc2)c1,activation,[4],"10.9% [at 17.1 µM, percent relative to cAMP agonist control]"
same,Potency,[5],inactive
same,"activity change, negative = inhibition",[2],-9.96% [at 30.8 µM]
CCOC(=O)C1=C(C)N(C)C(C)=C(C(=O)OCC)C1c1ccc(Cl)cc1,Potency,[1],inactive
same,Potency,[2],inactive
same,Potency,[3],inactive
O=C1Nc2ccccc2N=C(c2ccccc2)c2ccccc21,Potency,[1],inactive
same,activation,[3],39.2% [at 30.8 µM]
C/C(=N\N(Cc1ccccc1)c1ccccc1)c1ccncc1,activation,[4],"-6.71% [at 17.1 µM, percent relative to cAMP agonist control]"
same,Potency,[5],inactive
COc1ccc(OC)c(C2=CC(=O)C[C@H](c3ccc4c(c3)OCO4)C2)c1,activation,[4],"11.2% [at 17.1 µM, percent relative to cAMP agonist control]"
same,Potency,[5],inactive
same,"activity change, negative = inhibition",[2],-6.17% [at 30.8 µM]
COC(=O)C1=C(C)N(Cc2ccco2)C(=O)N[C@H]1c1cccc(C(F)(F)F)c1,Potency,[1],inactive
same,Potency,[3],inactive
CCC(=O)N(CCC(c1ccco1)C(C)C)Cc1ccccc1 (stereo not drawn),Potency,[1],inactive
same,Potency,[3],inactive
Cc1cc(C)c(S(=O)(=O)Nc2ccc3c(c2)CCC3)c(C)c1,Potency,[1],inactive
same,Potency,[3],inactive
O=C(O)CCN1C(=O)/C(=C\c2cccc(OCC(=O)Nc3ccc(Cl)cc3)c2)SC1=S,Potency,[4],inactive
same,Potency,[5],inactive
same,Potency,[2],inactive
O=C(c1ccccc1Br)N(Cc1ccccc1)c1ccccc1,activation,[4],"0.0919% [at 17.1 µM, percent relative to cAMP agonist control]"
same,Potency,[5],inactive
same,"activity change, negative = inhibition",[2],-1.15% [at 30.8 µM]
Cc1cc(=O)n(Cc2ccccc2)c2c1c(C)nn2C,Potency,[4],inactive
same,Potency,[5],inactive
same,Potency,[2],inactive
CCc1nc2c(OCc3ccc(C(F)(F)F)cc3)cccn2c1N(C)C(=O)C1CC1,Potency,[1],inactive
same,Potency,[3],inactive
COC(/C(=N/O)c1ccc(Cl)cc1)c1ccccc1 (stereo not drawn),activation,[4],"9.01% [at 17.1 µM, percent relative to cAMP agonist control]"
same,Potency,[5],inactive
same,"activity change, negative = inhibition",[2],-2% [at 30.8 µM]
